The panel holds about 79,000 compounds, 15% with a hit somewhere; the sample as a whole holds those more often. A number with no mark means an inactive call. The source made the active and inactive calls. Cut-off read from the data, not from the text of the source: active = growth inhibition above about 70%; inactive = the rest.
How the values were obtained:
[1] = NCI Yeast Anticancer Drug Screen. Data for the rad50 strain (AID 155);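 note: 0% = growth of vehicle-only cultures of the same strain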; details: S. cerevisiae rad50 strain growth inhibition, active compounds read high
In short: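 Readout: growth inhibition relative to vehicle-treated cultures. Compound exposure was carried out in a genetically defined yeast strain deficient in DNA damage repair.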

[2] = NCI Yeast Anticancer Drug Screen. Data for the mec2-1 strain (AID 157); details: S. cerevisiae mec2-1 strain, active compounds read high
In short: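 Readout is yeast growth inhibition, normalised to vehicle-treated controls, in the mec2-1 strain exposed to compound.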

[3] = NCI Yeast Anticancer Drug Screen. Data for the sgs1 mgt1 strain (AID 161);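 note: 0% = growth of cultures given vehicle only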; details: S. cerevisiae sgs1 mgt1 strain, active compounds read high
In short: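 Percent growth inhibition was derived by comparing compound-exposed mutant yeast with vehicle-exposed cultures. The strain carries alterations in DNA damage repair.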

[4] = NCI Yeast Anticancer Drug Screen. Data for the cln2 rad14 strain (AID 165);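 note: 0% = growth equal to vehicle treated cultures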; details: S. cerevisiae cln2 rad14 strain, active compounds read high
In short: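 Relative to vehicle controls, growth inhibition of compound-treated cln2 rad14 yeast was recorded.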

[5] = NCI Yeast Anticancer Drug Screen. Data for the bub3 strain (AID 167); details: S. cerevisiae bub3 mutant strain, active compounds read high
In short: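 Readout: yeast growth inhibition, expressed relative to vehicle-only wells. The test organism is a mutant strain from a panel with lesions in DNA repair or checkpoint genes.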

[6] = NCI Yeast Anticancer Drug Screen. Data for the mlh1 rad18 strain (AID 175); details: S. cerevisiae mlh1 rad18 strain growth inhibition, active compounds read high
In short: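 Test agents were incubated with a yeast strain of defined genotype (DNA damage repair defect). Inhibition of growth was derived by comparison with vehicle-exposed cultures.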

[7] = at 5.0 µM (retest, dose inferred, filed as 0.5)
[8] = at 50.0 µM (retest, dose inferred, filed as 5.0)

OCCN=Cc1cccs1
growth inhibition [1, 7]: 1%
growth inhibition [1, 8]: 3%
growth inhibition ([1]; at 50.0 µM): 8.85%
growth inhibition [2, 7]: -2%
growth inhibition [2, 8]: 5%
growth inhibition ([2]; at 50.0 µM): 2.8%
growth inhibition [3, 7]: -1%
growth inhibition [3, 8]: 2%
growth inhibition ([3]; at 50.0 µM): 2.05%
growth inhibition [4, 7]: 0%
growth inhibition [4, 8]: 1%
growth inhibition ([4]; at 50.0 µM): 13.7%
growth inhibition [5, 7]: 1%
growth inhibition [5, 8]: 2%
growth inhibition ([5]; at 50.0 µM): 8.25%
growth inhibition [6, 7]: -25%
growth inhibition [6, 8]: 5%
growth inhibition ([6]; at 50.0 µM): 3.4%

Cn1c(=O)c2c3oc(=O)cc(O)c3c(=O)n3c4ccccc4n(c1=O)c23
growth inhibition [1, 7]: 38%
growth inhibition [1, 8]: 83% (active)
growth inhibition ([1]; at 50.0 µM): 74.8% (active)
growth inhibition [2, 7]: 29%
growth inhibition [2, 8]: 69%
growth inhibition ([2]; at 50.0 µM): 19.9%
growth inhibition [3, 7]: 35%
growth inhibition [3, 8]: 86% (active)
growth inhibition ([3]; at 50.0 µM): 45%
growth inhibition [4, 7]: 34%
growth inhibition [4, 8]: 45%
growth inhibition ([4]; at 50.0 µM): 42.5%
growth inhibition [5, 7]: 31%
growth inhibition [5, 8]: 75% (active)
growth inhibition ([5]; at 50.0 µM): 42.3%
growth inhibition [6, 7]: 53%
growth inhibition [6, 8]: 92% (active)
growth inhibition ([6]; at 50.0 µM): 42.1%

COc1ccc(C(=O)C(c2ccc(OC)cc2)C2(O)C(=O)Nc3c(Cl)cc(Cl)cc32)cc1 (configuration not stated)
growth inhibition [1, 7]: 37%
growth inhibition [1, 8]: 37%
growth inhibition ([1]; at 50.0 µM): 91% (active)
growth inhibition [2, 7]: -20%
growth inhibition [2, 8]: -20%
growth inhibition ([2]; at 50.0 µM): 92.3% (active)
growth inhibition [3, 7]: 8%
growth inhibition [3, 8]: 8%
growth inhibition ([3]; at 50.0 µM): 90% (active)
growth inhibition [4, 7]: 25%
growth inhibition [4, 8]: 25%
growth inhibition ([4]; at 50.0 µM): 90.9% (active)
growth inhibition [5, 7]: -6%
growth inhibition [5, 8]: -6%
growth inhibition ([5]; at 50.0 µM): 90.7% (active)
growth inhibition [6, 7]: -18%
growth inhibition [6, 8]: -18%
growth inhibition ([6]; at 50.0 µM): 90.7% (active)

CSC(=N)N1N=C2/C(=C/c3ccccc3)CCC[C@H]2[C@H]1c1ccccc1
growth inhibition [1, 7]: -17%
growth inhibition [1, 8]: -14%
growth inhibition ([1]; at 50.0 µM): 21.4%
growth inhibition [2, 7]: -7%
growth inhibition [2, 8]: -2%
growth inhibition ([2]; at 50.0 µM): -6.7%
growth inhibition [3, 7]: -13%
growth inhibition [3, 8]: 13%
growth inhibition ([3]; at 50.0 µM): 40.7%
growth inhibition [4, 7]: -35%
growth inhibition [4, 8]: 5%
growth inhibition ([4]; at 50.0 µM): -14.8%
growth inhibition [5, 7]: -3%
growth inhibition [5, 8]: 5%
growth inhibition ([5]; at 50.0 µM): 4.45%
growth inhibition [6, 7]: -10%
growth inhibition [6, 8]: 29%
growth inhibition ([6]; at 50.0 µM): 27.9%

CN(C)c1ccc2c(c1)N(C)c1ccccc1C2(Cl)c1ccccc1 (configuration not stated)
growth inhibition [1, 7]: 96% (active)
growth inhibition [1, 8]: 99% (active)
growth inhibition ([1]; at 50.0 µM): 99.2% (active)
growth inhibition [2, 7]: 99% (active)
growth inhibition [2, 8]: 100% (active)
growth inhibition ([2]; at 50.0 µM): 99.5% (active)
growth inhibition [3, 7]: 90% (active)
growth inhibition [3, 8]: 99% (active)
growth inhibition ([3]; at 50.0 µM): 99.3% (active)
growth inhibition [4, 7]: 70% (active)
growth inhibition [4, 8]: 98% (active)
growth inhibition ([4]; at 50.0 µM): 99.2% (active)
growth inhibition [5, 7]: 89% (active)
growth inhibition [5, 8]: 99% (active)
growth inhibition ([5]; at 50.0 µM): 99.3% (active)
growth inhibition [6, 7]: 95% (active)
growth inhibition [6, 8]: 99% (active)
growth inhibition ([6]; at 50.0 µM): 99.4% (active)

Clc1ccccc1C(Cc1c(Cl)cccc1Cl)Cn1ccnc1 (configuration not stated)
growth inhibition [1, 7]: 74% (active)
growth inhibition [1, 8]: 78% (active)
growth inhibition ([1]; at 50.0 µM): 99.8% (active)
growth inhibition [2, 7]: 58%
growth inhibition [2, 8]: 78% (active)
growth inhibition ([2]; at 50.0 µM): 99.8% (active)
growth inhibition [3, 7]: 70% (active)
growth inhibition [3, 8]: 91% (active)
growth inhibition ([3]; at 50.0 µM): 99.8% (active)
growth inhibition [4, 7]: 62%
growth inhibition [4, 8]: 86% (active)
growth inhibition ([4]; at 50.0 µM): 98.8% (active)
growth inhibition [5, 7]: 75% (active)
growth inhibition [5, 8]: 95% (active)
growth inhibition ([5]; at 50.0 µM): 99.7% (active)
growth inhibition [6, 7]: 77% (active)
growth inhibition [6, 8]: 92% (active)
growth inhibition ([6]; at 50.0 µM): 99.8% (active)

Oc1c(Cl)ccc2cccnc12
growth inhibition [1, 7]: 97% (active)
growth inhibition [1, 8]: 98% (active)
growth inhibition ([1]; at 50.0 µM): 92% (active)
growth inhibition [2, 7]: 98% (active)
growth inhibition [2, 8]: 99% (active)
growth inhibition ([2]; at 50.0 µM): 93.8% (active)
growth inhibition [3, 7]: 91% (active)
growth inhibition [3, 8]: 80% (active)
growth inhibition ([3]; at 50.0 µM): 94.1% (active)
growth inhibition [4, 7]: 98% (active)
growth inhibition [4, 8]: 97% (active)
growth inhibition ([4]; at 50.0 µM): 92.5% (active)
growth inhibition [5, 7]: 99% (active)
growth inhibition [5, 8]: 99% (active)
growth inhibition ([5]; at 50.0 µM): 92.8% (active)
growth inhibition [6, 7]: 95% (active)
growth inhibition [6, 8]: 98% (active)
growth inhibition ([6]; at 50.0 µM): 91.7% (active)

O=C(c1ccc(Cl)cc1)c1ccc(OCCCOc2ccc(C(=O)c3ccc(Cl)cc3)cc2)cc1
growth inhibition [1, 7]: -14%
growth inhibition [1, 8]: -32%
growth inhibition ([1]; at 50.0 µM): 17.5%
growth inhibition [2, 7]: -13%
growth inhibition [2, 8]: 2%
growth inhibition ([2]; at 50.0 µM): -16.1%
growth inhibition [3, 7]: -18%
growth inhibition [3, 8]: -4%
growth inhibition ([3]; at 50.0 µM): -2.15%
growth inhibition [4, 7]: -30%
growth inhibition [4, 8]: -7%
growth inhibition ([4]; at 50.0 µM): 38.1%
growth inhibition [5, 7]: -14%
growth inhibition [5, 8]: -14%
growth inhibition ([5]; at 50.0 µM): -14.6%
growth inhibition [6, 7]: -22%
growth inhibition [6, 8]: -26%
growth inhibition ([6]; at 50.0 µM): -1.7%

COc1cc(C2c3cc4c(cc3C(OC3CCCCO3)C3COC(=O)C23)OCO4)cc(OC)c1OC (configuration not stated)
growth inhibition [1, 7]: -2%
growth inhibition [1, 8]: 19%
growth inhibition ([1]; at 50.0 µM): 31.9%
growth inhibition [2, 7]: -1%
growth inhibition [2, 8]: 7%
growth inhibition ([2]; at 50.0 µM): 18.6%
growth inhibition [3, 7]: -10%
growth inhibition [3, 8]: 11%
growth inhibition ([3]; at 50.0 µM): 23.4%
growth inhibition [4, 7]: -3%
growth inhibition [4, 8]: -2%
growth inhibition ([4]; at 50.0 µM): 2.35%
growth inhibition [5, 7]: 4%
growth inhibition [5, 8]: 30%
growth inhibition ([5]; at 50.0 µM): 54.4%
growth inhibition [6, 7]: -6%
growth inhibition [6, 8]: 14%
growth inhibition ([6]; at 50.0 µM): 33.9%
